± gives the standard deviation.
Experiments:
[1] = system: MILI (PIWIL2) piRISC loaded with piRNA #1 (26 nt); test: pre-steady-state target cleavage rate (min^-1); guide: piRNA #1 5'p-UGAGGUAGUAGGUUGUAUAGUAUCCA; higher = faster piRNA-guided slicing of the target; details: auxiliary factor: 500 nM mouse GTSF1;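 further: 1 nM active piRISC with 0.1 nM target library at 33 °C single turnover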
In short: (§1)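 The pre-steady-state cleavage rate was calculated from a burst-and-steady-state fit. Data came from Cleave-'n-Seq, in which […] transcribed, DNA-blocked target RNA library was mixed with 1 nM active affinity-purified piRISC carrying one synthetic guide, with or without 500 nM GTSF1 partner protein, in HEPES–potassium acetate buffer at 33 °C for 0–8 or 0–960 min. Uncleaved targets were sequenced and normalised to depth and to weakly complementary targets, three trials were pooled, and k3 was capped at 0.0001 min^-1.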

[2] = system: EfPiwi piRISC loaded with piRNA #1 (26 nt); test: pre-steady-state target cleavage rate (min^-1); auxiliary factor: 500 nM Ephydatia muelleri Gtsf1; guide: piRNA #1 5'p-UGAGGUAGUAGGUUGUAUAGUAUCCA; MIWI and MILI are mouse PIWI proteins and EfPiwi is from a freshwater sponge; tags in brackets are library labels; higher = faster piRNA-guided slicing of the target
In short: as §1

Sequence: GGAGUGGAUACUAUACAAUCUACUACCUCA
- pre-steady-state target cleavage rate [1]: 0.127 ± 0.009
- pre-steady-state target cleavage rate [2]: 0.105 ± 0.038

Sequence: GGAGACCAUACUAUAUCAACCUACUACCUCA
- pre-steady-state target cleavage rate [1]: 0.0898 ± 0.011
- pre-steady-state target cleavage rate [2]: 0.0136 ± 0.0068

Sequence: GGAGUGGAUACUAUACAACCAACUAGCUCA
- pre-steady-state target cleavage rate [1]: 0.00229 ± 0.0021
- pre-steady-state target cleavage rate [2]: 0.00337 ± 0.0015

Sequence: GGAGAGGUUACUAUACAACGUACUACCUCA
- pre-steady-state target cleavage rate [1]: 0.00751 ± 0.0028
- pre-steady-state target cleavage rate [2]: 0.00457 ± 0.0015

Sequence: GGAGACCAUACUAUACAACCUACUACCUUA
- pre-steady-state target cleavage rate [1]: 0.22 ± 0.024
- pre-steady-state target cleavage rate [2]: 0.0127 ± 0.0048

Sequence: GGAGACCAUAACUAUACAACCUACUACCUCA
- pre-steady-state target cleavage rate [1]: 0.135 ± 0.0094
- pre-steady-state target cleavage rate [2]: 0.138 ± 0.043

Sequence: GGAGAGGAUACUAUACACCCUACUACCUCA
- pre-steady-state target cleavage rate [1]: 0.122 ± 0.015
- pre-steady-state target cleavage rate [2]: 0.0114 ± 0.0053

Sequence: GGAGACCUAACUCAUACAACCUACUACCUCA
- pre-steady-state target cleavage rate [1]: 0.0742 ± 0.033
- pre-steady-state target cleavage rate [2]: 0.0159 ± 0.0089

Sequence: GGAGUGGAUACUAUACAACUUACUACCUCA
- pre-steady-state target cleavage rate [1]: 0.0246 ± 0.0024
- pre-steady-state target cleavage rate [2]: 0.01 ± 0.0049

Sequence: GGAGACCAUACGAUACAACCUACUACCUCA
- pre-steady-state target cleavage rate [1]: 0.255 ± 0.028
- pre-steady-state target cleavage rate [2]: 0.00769 ± 0.0035

Sequence: GGAGACGAAUCUAUACAACCUACUACCUCA
- pre-steady-state target cleavage rate [1]: 0.146 ± 0.015
- pre-steady-state target cleavage rate [2]: 0.0517 ± 0.018

Sequence: GGAGUGGAUACUAUACAACCUACUACCGCA
- pre-steady-state target cleavage rate [1]: 0.0694 ± 0.0095
- pre-steady-state target cleavage rate [2]: 0.00573 ± 0.002

Sequence: GGAGACGAUACUAUACAACGUACAACCUCA
- pre-steady-state target cleavage rate [1]: 0.0345 ± 0.0071
- pre-steady-state target cleavage rate [2]: 0.00279 ± 0.0018

Sequence: GGAGUGGAUACUAUACAUGGAUGAUGGAGA [g14:g26:cont:t1A]
- pre-steady-state target cleavage rate [1]: < 0.0001
- pre-steady-state target cleavage rate [2]: < 0.0001

Sequence: GGAGACGAUACUAUACAUCCUUCUACCUCA
- pre-steady-state target cleavage rate [1]: 0.0277 ± 0.0037
- pre-steady-state target cleavage rate [2]: 0.00356 ± 0.0021

Sequence: GGAGACCAUACUAUACAACCUACUACUCA
- pre-steady-state target cleavage rate [1]: 0.204 ± 0.026
- pre-steady-state target cleavage rate [2]: 0.00387 ± 0.0024

Sequence: GGAGACCAAACUAUACAACCUACUACCACA
- pre-steady-state target cleavage rate [1]: 0.118 ± 0.028
- pre-steady-state target cleavage rate [2]: 0.00528 ± 0.0044

Sequence: GGAGUGGAUACUAUACAACCUACUACCACA
- pre-steady-state target cleavage rate [1]: 0.113 ± 0.0097
- pre-steady-state target cleavage rate [2]: 0.00561 ± 0.0019

Sequence: GGAGACCUUACUAUACAACCUACUACCGCA
- pre-steady-state target cleavage rate [1]: 0.19 ± 0.022
- pre-steady-state target cleavage rate [2]: 0.00343 ± 0.0026

Sequence: GGAGUCGGAUACUAUACAACCUACUACCUCA
- pre-steady-state target cleavage rate [1]: 0.187 ± 0.015
- pre-steady-state target cleavage rate [2]: 0.0621 ± 0.024

Sequence: GGAGACGAUUCUAUACAACCUUCUACCUCA
- pre-steady-state target cleavage rate [1]: 0.0216 ± 0.0072
- pre-steady-state target cleavage rate [2]: 0.00518 ± 0.0027

Sequence: GGAGACCAUCUAUACAACCUACUACCUCA
- pre-steady-state target cleavage rate [1]: 0.112 ± 0.013
- pre-steady-state target cleavage rate [2]: 0.00903 ± 0.0054

Sequence: GGAGACCUUACUAUACAACCUACUACCAUCA
- pre-steady-state target cleavage rate [1]: 0.162 ± 0.024
- pre-steady-state target cleavage rate [2]: 0.00369 ± 0.0024

Sequence: GGAGAGGAUACUCUACAACCUACUACCUCA
- pre-steady-state target cleavage rate [1]: 0.204 ± 0.013
- pre-steady-state target cleavage rate [2]: 0.00431 ± 0.0033

Sequence: GGAGACCAAAGUAUACAACCUACUACCUCA
- pre-steady-state target cleavage rate [1]: 0.0438 ± 0.0093
- pre-steady-state target cleavage rate [2]: 0.0166 ± 0.0082

Sequence: GGAGUGGUUACUAUACAACCUACUACCACA
- pre-steady-state target cleavage rate [1]: 0.0961 ± 0.0098
- pre-steady-state target cleavage rate [2]: 0.00384 ± 0.0022

Sequence: GGAGACCAUACUAUACAACCUACGUACCUCA
- pre-steady-state target cleavage rate [1]: 0.11 ± 0.018
- pre-steady-state target cleavage rate [2]: 0.00254 ± 0.0023

Sequence: GGAGACGAUACUAGACAACCUACUACCUCA
- pre-steady-state target cleavage rate [1]: 0.171 ± 0.013
- pre-steady-state target cleavage rate [2]: 0.00452 ± 0.0029

Sequence: GGAGAGGAAACUUUACAACCUACUACCUCA
- pre-steady-state target cleavage rate [1]: 0.224 ± 0.031
- pre-steady-state target cleavage rate [2]: 0.0107 ± 0.0049

Sequence: GGAGAGGAUAGUAUACAACCUACUACCUGA
- pre-steady-state target cleavage rate [1]: 0.0327 ± 0.0082
- pre-steady-state target cleavage rate [2]: 0.00298 ± 0.0022

Sequence: GGAGUGGAUACUAUACAACCUAAUACCUCA
- pre-steady-state target cleavage rate [1]: 0.0398 ± 0.0071
- pre-steady-state target cleavage rate [2]: 0.00389 ± 0.0016

Sequence: GGAGUCGUUACUAUACAACCUACUACCUCA
- pre-steady-state target cleavage rate [1]: 0.158 ± 0.011
- pre-steady-state target cleavage rate [2]: 0.0129 ± 0.0069

Sequence: GGAGACCUAUCUUUACAACCUACUACCUCA
- pre-steady-state target cleavage rate [1]: 0.063 ± 0.0089
- pre-steady-state target cleavage rate [2]: 0.0058 ± 0.0037

Sequence: GGAGACCAUACUAUGACAACCUACUACCUCA
- pre-steady-state target cleavage rate [1]: 0.165 ± 0.017
- pre-steady-state target cleavage rate [2]: 0.00762 ± 0.0033

Sequence: GGAGACCAUACUUAACAACCUACUACCUCA
- pre-steady-state target cleavage rate [1]: 0.134 ± 0.018
- pre-steady-state target cleavage rate [2]: 0.00395 ± 0.0032

Sequence: GGAGAGGAUACCAUACAACCUACUACCUCA
- pre-steady-state target cleavage rate [1]: 0.167 ± 0.021
- pre-steady-state target cleavage rate [2]: 0.0957 ± 0.032

Sequence: GGAGAGGAUACUAUACAACCUACUGACCUCA
- pre-steady-state target cleavage rate [1]: 0.077 ± 0.013
- pre-steady-state target cleavage rate [2]: 0.00473 ± 0.002

Sequence: GGAGAGGAUACUAUUACAACCUACUACCUCA
- pre-steady-state target cleavage rate [1]: 0.167 ± 0.012
- pre-steady-state target cleavage rate [2]: 0.0933 ± 0.04

Sequence: GGAGUGCAAACUAUACAACCUACUACCUCA
- pre-steady-state target cleavage rate [1]: 0.126 ± 0.012
- pre-steady-state target cleavage rate [2]: 0.00676 ± 0.0044

Sequence: GGAGACGUUACUAUACAAGCUACUACCUCA
- pre-steady-state target cleavage rate [1]: 0.216 ± 0.017
- pre-steady-state target cleavage rate [2]: 0.00435 ± 0.002

Sequence: GGAGACGUUAGUAUACAACCUACUACCUCA
- pre-steady-state target cleavage rate [1]: 0.119 ± 0.013
- pre-steady-state target cleavage rate [2]: 0.00686 ± 0.0036

From the supplement of paper PMC10338343
